The list is not random: actives were taken first. Their share in the collection is about 7.9%.
KB-3-1 tox: KB-3-1 parental cell cytotoxicity | hit rate 1.4% among 400,000 | Potency, µM (doses to about 46.1 µM), usual class: cytotoxic | KB-3-1 viability, CellTiter-Glo ATP luminescence, 72 h; note: % is set by controls: 0 for no effect and ±100 for the full control effect; nearly all actives have a fitted effect of over 60% in size
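Cells are dispensed, compounds pinned in, plates held at 37 °C for 72 h, then CellTiter-Glo is added and luminescence read after 10 minutes. Cell line: parental KB-3-1 in phenol-red-free DMEM, 10% FBS.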
HT1080 IDH1KD tx: toxicity to HT-1080 IDH1 knockdown cells (counter line) | hit rate 2% among 360,000 | Potency, µM (series often up to 46.1 µM), for inactives: top-dose activity, negative = toxicity, actives largely listed as cytotoxic | HT-1080 IDH1 knockdown viability, ATP luminescence, 48 h | AID 686971;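 note: 0% = DMSO wells and -100% = cell-free medium wells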
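Knockdown cells (IDH1KD HT-1080) received compounds 2 h after plating at 750 cells/well and were kept 48 h at 37 °C in 5% FBS RPMI. A CellTiter-Glo luminescence read gave % activity for curve fitting.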
KB-V1 MDR tox: KB-V1 MDR subline cytotoxicity; KB-V1 MDR cells viability, CellTiter-Glo, 72 h; Potency, µM (doses to about 46.1 µM), most hits filed as cytotoxic; hit rate 3.4% among 400,000; note: % is set by controls: 0 for no effect and ±100 for the full control effect; nearly all actives have a fitted effect of over 60% in size
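Potencies derive from concentration-effect curves fitted to normalized luminescence (CellTiter-Glo) of KB-V1 cells treated for 72 h at 37 degrees C in phenol-red-free DMEM containing 10% FBS.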
SW480 rerep: DNA re-replication induction in SW480 cells; SW480 DNA re-replication, Hoechst DNA content imaging, 48 h; Potency, µM (doses to about 46.1 µM), for inactives: top-dose re-replication activation, actives largely listed as activators; hit rate 1.8% among 340,000; note: % of control where 0% means no effect; nearly all actives have a fitted effect of over 55% in size
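Readout is total intensity of Hoechst-stained nuclei, excited at 405 nm and collected at 500-530 nm. Compound treatment lasted 48 hr at 37 C in 5% CO2 before staining.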
MCF10A rereplic: DNA re-replication induction in MCF 10a cells; MCF 10A DNA re-replication, Hoechst nuclear intensity, 48 h; Potency, µM (titrated, usually from 46.1 µM), without a hit: top-dose activity, positive = re-replication, usual class: activators; hit rate 2.9% among 350,000; AID 624296; note: % of control where 0% means no effect; nearly all actives have a fitted effect of over 50% in size
HT1080-NT tox: kills 2HG-producing HT-1080-NT fibrosarcoma cells; HT-1080-NT fibrosarcoma viability, CellTiter-Glo ATP luminescence, 48 h; Potency, µM (doses to about 46.1 µM), for inactives: top-dose activity, negative = less viability, hits mostly cytotoxic; hit rate 1.6% among 360,000; AID 686970;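 note: NT is the 2HG producing partner of a matched IDH1 knockdown line; 0% = DMSO-treated cells and -100% = media-only wells without cells; nearly all actives have a fitted effect of over 55% in size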
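Luminescent CellTiter-Glo readout after 48 hours of compound exposure at 37 degrees C defined viability of HT-1080-NT cells. Activity was normalized to DMSO wells and cell-free media wells; concentration-response curves were fitted and assigned curve classes.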
The depositor's hits bear a star; i = inactive; ? = inconclusive; . = not tested or not shown; [ ] = remark or other dose. Calls come from the whole dose curve; as a rule, active = well fitted curve in the direction sought with a large enough effect; inconclusive = small, poorly fitted or top-dose-only effect, or another doubt; inactive = no such curve, though single readings can be large; an effect the other way counts as inactive or inconclusive. Potency is the fitted concentration of half-maximal effect.

SMILES | KB-3-1 tox | HT1080 IDH1KD tx | KB-V1 MDR tox | SW480 rerep | MCF10A rereplic | HT1080-NT tox
COc1ccc2cc(C#N)c(SCC(=O)N3CC(=O)Nc4ccccc43)nc2c1 | 7.3µM* | -8% | i | ? | 21µM* | 0%
Cc1ccc(CNC(=O)c2sccc2-n2cccc2)cc1 | i | -7% | i | ? | ? | -2%
CC(=O)N1CCCc2cc(S(=O)(=O)N3CCCC(C(=O)Nc4ccc(C)c(C)c4)C3)ccc21 (stereo not given) | i | . | i | . | . | .
Cc1cccc(N2CCN(C(=S)NCCc3ccccc3)CC2)c1C | i | 14% | ? | -20% | 37% | 11%
NS(=O)(=O)c1ccc(-c2ccc(C=C3C(=O)c4ccccc4C3=O)o2)cc1 | i | 7% | ? | -6% | 1% | 19%
Cc1ccc(-c2nn3c(C)nnc3c3ccccc23)cc1S(=O)(=O)NC(C)(C)CO | i | ? | i | 0% | 11µM* | -10%
CSc1nc2c(c(=O)n1Cc1ccccc1)SC(C)C2 (stereo not given) | i | -17% | ? | ? | 7% | -2%
CCOC(=O)c1ccc(NC(=O)c2ccc(CN3CCc4ccccc4C3)cc2)cc1 | ? | ? | ? | 0% | 11% | ?
CCCCNC(=O)C[C@@H]1C[C@@]2(C(=O)OC)CC(C)(C)CC=C2N(Cc2cccc3ccccc23)C1=O | i | ? | ? | . | . | -27%
C=CCNc1nc(-c2sc(NC(=O)C(C)(C)C)nc2C)c(-n2cc(-c3ccccc3)nn2)s1 | ? | ? | 16µM* | . | . | ?
O=C(Nc1cccc(C(F)(F)F)c1)C1Cc2c(-c3ccccc3)ccnc2O1 (stereo not given) | i | 23µM* | i | . | . | ?
COc1ccc(NC(=O)c2cc(CN3C(=O)c4ccccc4C3=O)ccc2OC)cn1 | ? | 21µM* | ? | 0%[9.22 µM] | 13% | ?
COC(=O)CCC(=O)Nc1nc(-c2ccccc2)cs1 | i | 7% | i | -1% | 0% | 1%
CCOC(=O)c1c(NC(=O)/C=C/C(=O)O)sc(C)c1-c1ccc(F)cc1 | ? | ? | ? | 0% | ? | 21µM*
CC(=O)Nc1ccc2ccc3cccc4ccc1c2c34 | i | 3% | i | 21µM* | 6.5µM* | -1%
CCOC(=O)c1c(NC(=O)/C=C/c2ccc(OCC)cc2)sc(C)c1C | i | . | i | . | . | .
CCCCCCCCNC(=O)c1cnccn1 | i | 9% | i | ? | 5% | 7%
O=C(c1ccc([N+](=O)[O-])o1)N1CCc2ccccc21 | ? | ? | ? | 21µM* | 9.2µM* | -2%
CCOC(=O)[C@]12CCCC=C1N(Cc1ccc(Cl)cc1Cl)C(=O)[C@H](CC(=O)NCc1ccc(OC)c(OC)c1)C2 | ? | ? | 18µM* | . | . | ?
COc1ccccc1NC(=O)C(=O)/C=C(\O)c1ccccc1 | i | 10% | 18µM* | -5% | -17% | -6%
CCNC(=O)c1ccc(CSc2nc3ccncc3n2Cc2ccc(F)cc2)cc1 | i | . | i | . | . | .
O=C(Nc1sc2c(c1C(=O)O)CCC2)c1cccs1 | ? | 0% | 23µM* | 3% | 1% | -1%
Cc1ccc(-c2nc(N=Nc3ccc(O)cc3)n[nH]2)cc1 | i | -15% | 13µM* | -3% | ? | 12%
CN(CCOc1ccc(Cl)cc1)Cc1cccc(S(=O)(=O)N(C)C)c1 | 21µM* | -12% | 7.3µM* | -4% | ? | 0%
Clc1cccc(CNc2ccn3nc(-c4ccc(OCCN5CCOCC5)cc4)cc3n2)c1 | ? | ? | ? | . | . | 16µM*
SMILES | KB-3-1 tox | HT1080 IDH1KD tx | KB-V1 MDR tox | SW480 rerep | MCF10A rereplic | HT1080-NT tox
C=CCc1ccc(OCCOCCN(C)C)c(OC)c1 | i | 7% | i | -2% | -3% | 2%
O=C(Nc1ccc(Cl)cc1C(=O)Nc1ccc(Br)cn1)c1ccco1 | i | ? | 5.2µM* | 6% | 29% | -16%
NNC(=O)CN1C(c2ccccc2)=Nc2ccc(Br)cc2C1c1ccccc1 (stereo not given) | i | ? | i | 12% | 8% | ?
CC(C)(C)NC(=O)NC(=O)COC(=O)C1CC(=O)N(Cc2ccccc2)C1 (stereo not given) | i | 3% | i | 3%[9.22 µM] | 25% | 7%
O=C(Nc1nc(-c2ccco2)c(-c2ccco2)s1)c1c(F)cccc1Cl | i | 2% | i | -1% | 20% | -9%
COc1ccccc1C(=O)NC(=S)Nc1ccc2[nH]c(=O)[nH]c2c1 | i | ? | i | -9% | -10% | ?
CC1CC1C(=O)OCC(=O)Nc1cccc([N+](=O)[O-])c1 (stereo not given) | i | 16% | i | 0% | -7% | 23%
COc1ccccc1NC(=O)Nc1nc(CC(=O)N2CCN(c3ccccc3OC)CC2)cs1 | i | -14% | ? | -2% | ? | -6%
O=C(/C=C/c1ccco1)Nc1ccc2c(c1)OCO2 | ? | 21µM* | ? | ? | ? | 13µM*
CCCN1C(=O)/C(=C/c2ccc(C)o2)SC1=Nc1ccc(OC)cc1 | i | ? | i | 1%[9.22 µM] | 16µM* | ?
Cc1ccc(-c2nc(NC(=O)CSc3cc(C)c4ccccc4n3)ns2)cc1 | i | 14% | i | -5% | -4% | 3%
COc1cccc(S(=O)(=O)Nc2ccc(C(=O)Nc3ccncc3)cc2)c1 | ? | 9% | 21µM* | 1% | ? | 6%
CCN(CC)CC(=O)Nc1ccc2c(c1)N(C(=O)CN(CC)CC)c1ccccc1CC2 | i | ? | ? | ? | -17% | ?
COc1ccc(OC)c(NC(=O)c2cc3n(n2)C(C(F)(F)F)CC(c2ccc4c(c2)OCO4)N3)c1 (stereo not given) | ? | ? | 12µM* | 13% | 4% | ?
CCCCCCCCCS(=O)(=O)N/N=C/c1cccc([N+](=O)[O-])c1 | i | ? | i | 0% | 15µM* | 7%[9.24 µM]
CC(C)CNc1ncnc2c1ncn2[C@H]1CN(Cc2cccs2)C[C@@H](CO)O1 | i | 9% | i | . | . | -1%
O=c1[nH]c(/C=C\c2ccc(O)cc2)nc(O)c1[N+](=O)[O-] | i | 13% | i | -1% | 9% | 8%

Compound activity deposited in PubChem BioAssay by National Center for Advancing Translational Sciences (NCATS).
